# Source: PubChem BioAssay
# Most compounds without a hit are left out; they make up all but 7.4% or so of the library.
# p53 reactivation – qHTS assay for re-activators of p53 using a Luc reporter | H1299 p53-A138V BP100-luciferase reporter, luminescence, 24 h | Potency, µM (doses to about 92.2 µM), for the others: at the top dose activity change, positive = activation, most hits filed as activators | 320,000 compounds, 0.063% hits; also: % of control where 0% means no effect; nearly all actives have a fitted effect of over 45% in size
#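 H1299 (p53-null), stable ts p53-A138V + BP100-Luc; 1000 cells/well, Opti-MEM/10% FBS; cpd 4 pt, 1:5; 24 h, 37 deg C, 5% CO2; detection reagent 10 min RT; luminescence.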
# ELG1 genotoxic – qHTS screen for small molecules that induce genotoxicity in human embryonic kidney (HEK293T) cells expressing luciferase-tagged ELG1. Potency, µM (series often up to 46 µM), inactives show at the top dose activity change, positive = activation, hits mostly activators. 330,000 compounds, 1.3% hits. AID 504466, 2011. HEK293T ELG1-luciferase reporter, luminescence, 16 h; also: % of control where 0% means no effect; nearly all actives have a fitted effect of over 60% in size
#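 Genotoxicity was scored as increased ELG1-luciferase reporter signal, measured by ONE-Glo luminescence (30 min, room temperature). Compound or vehicle exposure of the HEK293T reporter cells lasted 16 hr at 37°C.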
# FLuc counter – qHTS profiling assay for firefly luciferase inhibitor/activator using purifed enzyme and Km concentrations of substrates (counterscreen for miR-21 project). Luciferin 4-monooxygenase (Photinus pyralis), P08659. purified FLuc, Km substrates, luminescence inhibition. Potency, µM (highest dose often 57.5 µM), for the others: at the top dose activity change, negative = inhibition, most hits filed as inhibitors. 360,000 compounds, 6.9% hits;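 also: plate controls were vehicle for no effect and reference inhibitor for full effect; nearly all actives have a fitted effect of over 55% in size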
# Target sequence (P08659 whole entry, looked up): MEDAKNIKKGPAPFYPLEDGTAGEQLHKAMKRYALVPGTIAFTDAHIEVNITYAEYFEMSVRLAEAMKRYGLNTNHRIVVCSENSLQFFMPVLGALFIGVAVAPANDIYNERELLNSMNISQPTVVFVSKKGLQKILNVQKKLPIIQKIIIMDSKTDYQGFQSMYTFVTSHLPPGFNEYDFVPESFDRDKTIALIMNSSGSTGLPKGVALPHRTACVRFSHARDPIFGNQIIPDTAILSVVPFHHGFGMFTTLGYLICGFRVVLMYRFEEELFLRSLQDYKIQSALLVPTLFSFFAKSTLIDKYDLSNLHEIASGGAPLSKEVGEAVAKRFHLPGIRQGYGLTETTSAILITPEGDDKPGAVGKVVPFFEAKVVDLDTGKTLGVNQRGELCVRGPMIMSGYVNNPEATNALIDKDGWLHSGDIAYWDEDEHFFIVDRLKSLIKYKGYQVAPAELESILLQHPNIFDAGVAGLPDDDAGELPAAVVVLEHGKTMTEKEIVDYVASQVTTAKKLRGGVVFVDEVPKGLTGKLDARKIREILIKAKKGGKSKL
#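 Biochemical qHTS of compounds, final roughly 60 µM downward over six points, against 10 nM purified firefly luciferase using Km concentrations of substrates (10 uM D-luciferin, 10 uM ATP) in Tris acetate pH 7.5 buffer; luminescence output.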
# SMN2 splice up – qHTS Assay for Enhancers of SMN2 Splice Variant Expression; HEK293 SMN2-luciferase splicing reporter, luminescence, 30-36 h; Potency, µM (titrated, usually from 46.1 µM), inactives show at the highest dose activity change, positive = activation, hits mostly activators; 210,000 compounds, 2.8% hits; AID 1458, 2008; also: % of control where 0% means no effect; nearly all actives have a fitted effect of over 55% in size
#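 HEK293 cells carry an SMN2 […]–luciferase reporter in which exon 7 inclusion puts luciferase in frame. Cells were plated 10-12 h before compound addition, then incubated 30-36 h at 37C. ONE-Glo luminescence was read; sodium butyrate at 4.5 mM final served as control.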
# Rab9 prom act – qHTS Assay for Rab9 Promoter Activators; Potency, µM (titrated, usually from 9.22 µM), without a hit: at the highest dose activation, negative = inhibition, actives largely listed as activators; 320,000 compounds, 2.8% hits; AID 485297, 2010; Huh7 Rab9 promoter-luciferase reporter, luminescence, 24 h; also: % of control where 0% means no effect; nearly all actives have a fitted effect of over 60% in size
#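 Huh7 cells stably carrying Rab9 promoter–luciferase reporter, plated 1500 cells/well, compound added after 2 h and incubated 24 h at 37 °C; luciferase luminescence then read after 10 min with detection reagent.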
# NPC1 promoter act – qHTS Assay for NPC1 Promoter Activators. 320,000 compounds, 2.4% hits. Huh7 NPC1 promoter luciferase reporter, 24 h. Potency, µM (series often up to 9.22 µM), for the others: top-dose activation, most hits filed as activators. AID 485313, 2010; also: % of control where 0% means no effect; nearly all actives have a fitted effect of over 60% in size
#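 Luciferase expression driven by the NPC1 promoter was measured in stably transfected Huh7 cells after a 24 h compound incubation, using a luciferase reagent and a luminescence read.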
# * hit, by the source's call; ? = inconclusive; nt = no result given; [ ] = dose if it differs, or a comment. Calls follow the shape of the dose curve; as a rule, active = well fitted curve in the direction sought with a large enough effect; inconclusive = small, poorly fitted or top-dose-only effect, or another doubt; inactive = no such curve, though single readings can be large; an effect the other way counts as inactive or inconclusive. Potency is read from the fitted curve at half-maximal effect.
SMILES,p53 reactivation,ELG1 genotoxic,FLuc counter,SMN2 splice up,Rab9 prom act,NPC1 promoter act
NC(N)=N/N=C/c1ccccc1OC(F)F,1%,-2%,1%,-8%,2%,0%
CCOc1ccc(N(Cc2cc3cc(C)ccc3[nH]c2=O)S(=O)(=O)c2ccccc2)cc1,-5%,-13%,-1%,nt,-6%,-6%
Cc1c(C)n(Cc2ccc(F)cc2)c2ccc(C(=O)NCc3ccco3)cc12,nt,nt,0%,nt,nt,nt
CCN(CC)c1ccc(/C=N/n2c(=S)[nH]nc(C)c2=O)cc1,-2%,-1%,15µM*,nt,11%,11%
COc1ccc(OC(=O)c2ccc(OC)c(S(=O)(=O)N3CCOCC3)c2)cc1,0%,0%,3%,nt,-3%,-1%
Cc1c2cnn(CC(=O)NC3CCCC3)c(=O)c2c(C)n1Cc1ccccc1,?,?,24µM*,nt,?,?
CCNC(=O)c1ccc(CSc2ccc(Cl)cc2)cc1,0%,-3%,-16%,-18%,-2%,3%
COc1ccc(-c2cn3c(n2)sc2cc(C(=O)NCCc4ccc(OC)cc4OC)ccc23)cc1,nt,nt,2%,nt,nt,nt
Cc1ccc(Cn2c3ccccc3c3cnn(CC(=O)N4CCCCCC4)c(=O)c32)cc1,nt,nt,-3%,-3%,nt,nt
COc1ccc(S(=O)(=O)N2CCCC2)cc1C(=O)O,19%,0%,-5%,nt,-4%,-7%
COc1ccc(C2CC2/C(C)=N/OC(=O)c2cccs2)cc1 (centres undefined),7%,1%,24µM*,11%,0%,0%
COc1ccc(NC(=O)c2cc3cccc(OC)c3oc2=Nc2ccc(C(=O)O)cc2)cc1OC,11%,6%,-1%,10%,-7%,-5%
CC[C@@H](c1ccc2cc(O)ccc2c1)C(C)(C)C(=O)O,nt,nt,nt,-10%[9.22 µM],nt,nt
CCOC(=O)c1ccc(NC(=O)C(CC)Sc2nnc3c4ccccc4n(C)c3n2)cc1 (centres undefined),nt,nt,3%,?,nt,nt
O=C(COc1ccccc1C(=O)N/N=C\c1ccc(O)c(O)c1)N/N=C/c1ccc(O)c(O)c1,-1%,0%,6.7µM*,?,-9%,-5%
CC(=O)c1cccc(NC(=O)CCc2nnc3ccc(N4CCOCC4)nn23)c1,1%,0%,-1%,nt,4%,-1%
c1ccc(Sc2cnc3ccccc3n2)cc1,nt,nt,21µM*,11%,nt,nt
CCc1ccc(C(=O)CSc2n[nH]c(-c3ccncc3)n2)cc1,9%,-3%,24µM*,-9%,-1%,-1%
O=C(Nc1ccc(Cl)c(Cl)c1)N1CCCCCC1,38%,?,6µM*,nt,2.5µM*,2.8µM*
COCOc1ccccc1C(=O)/C=C/c1ccccc1,nt,nt,nt,-1%,nt,nt
COC(=O)N/N=C\c1cccc(OC(=O)c2cccs2)c1,-1%,7%,-15%,6%,-4%,-2%
CNC(=O)C1CCC(Cn2c(=O)c3sccc3n(CC(=O)Nc3ccc(C)cc3C)c2=O)CC1 (centres undefined),nt,nt,-4%,nt,nt,nt
COc1ccc(-c2csc(-c3cccs3)n2)c(OC)c1,?,2.1µM*,3.4µM*,11µM*,1.3µM*,?
COc1ccc(-c2csc(NC(=O)c3ccc(OCC(=O)N4CCOCC4)c(OC)c3)n2)cc1,24%,-11%,17µM*,-31%,11%,-1%
COc1ccc(Cl)cc1NC(=O)CN(C)C(=O)c1ccc2c(c1)OCCO2,-3%,-2%,-3%,nt,-1%,0%
SMILES,p53 reactivation,ELG1 genotoxic,FLuc counter,SMN2 splice up,Rab9 prom act,NPC1 promoter act
CCOC(=O)c1sc(=NC(=O)c2ccccc2Br)n(C)c1C,?,?,2.1µM*,nt,?,?
c1ccc2c(-c3nnc(SCc4cn5ccccc5n4)o3)c[nH]c2c1,5%,15%,?,-21%,3%,0%
COc1ccccc1C(=O)NC1=NC(c2ccc(Br)cc2)CC(=O)N1 (centres undefined),nt,nt,4.8µM*,11µM*,nt,nt
O=C(N/N=C/c1ccccn1)c1ccco1,16%,6%,?,1%,2%,5%
Cc1nn(CC(=O)N2CCCCCC2)c(=O)c2cc3occc3n12,-2%,1%,2%,nt,-3%,-1%
Cc1c(NC(=O)c2cccc3c(Cl)cccc23)cccc1-c1nc2ccccc2o1,nt,nt,4%,-1%,nt,nt
Cc1ccc(C(=O)/C=C/Nc2cccc(O)c2)cc1,?,4.1µM*,0.38µM*,25µM*,?,28%
Cc1cc(C(=O)O)ccc1-c1ccc(/C=C2\NC(=O)N(Cc3ccc(F)cc3)C2=O)o1,-1%,-4%,-8%,nt,-2%,-3%
COCCN(CCOC)C(=O)c1ccc(CSc2nc3ccccc3s2)cc1,1%,12%,17µM*,nt,17%,27%
COc1ccc(-c2cnc(-c3cccnc3)o2)cc1,nt,nt,nt,11µM*,nt,nt
Cc1cccc(NC(=O)/C(C#N)=C/c2ccc(C)o2)c1,nt,nt,9.5µM*,13µM*,nt,nt
COc1ccc(CC(=O)NCc2nnc(SCC(=O)Nc3ccccc3)n2C)cc1,-4%,-2%,?,0%,3%,-6%
Cc1cc(C(=O)CN2C(=O)C(=O)N(CC(C)C)C2=O)c(C)n1-c1ccccc1F,15%,5%,17µM*,16%,23%,2%
NNC(=O)c1cccc(COc2ccc(Br)cc2)c1,nt,?,11µM*,1µM*,0.1µM*,0.32µM*
Cc1cc(Cl)ccc1OCC(=O)NNC(=O)c1ccco1,15%,?,9.5µM*,nt,26%,10%
O=C(NCc1cccc(F)c1)c1cccc(NC(=O)c2nsc3ccccc23)c1,nt,nt,8.5µM*,nt,nt,nt
CC1SCC(NC(=O)c2ccccc2Cl)CS1 (centres undefined),26%,?,17µM*,nt,4.5µM*,?
O=C(NC1CCCCC1)c1cc2cc(Br)ccc2o1,1%,?,4.8µM*,nt,?,3.2µM*
Cc1c(C(=O)O)cccc1-c1ccc(/C=N/Nc2ccc(Br)cc2)o1,?,?,12µM*,nt,?,?
CCN(CC)CCCCC1CCN(CC(=O)N2c3ccccc3C(=O)Nc3cccnc32)CC1,nt,nt,nt,-6%,nt,nt
COc1cccc(-c2cc(C(F)(F)F)nc(NCCc3ccccc3)n2)c1,nt,nt,-6%,-2%,nt,nt
CCOC(=O)CSc1nnc(NC(=O)c2cccc([N+](=O)[O-])c2)s1,6%,-1%,11µM*,-1%,-3%,0%
